Assay results as given in the supplement of paper PMC10849652.
About 8,800 targets were measured; listed, in parts, are those with a hit and a random draw of the rest. About 0.5% of all pairs of compound and target were hits.

Key:
Assay in all cases: log2 fold change, soluble protein after heating vs DMSO (PISA); higher = thermal stabilisation; K562 lysate, 10 uM; active = over 0.2 and 3.5 SD of the protein, either way, in both replicates (recomputed)
[1] = compound: C1=CC=C(C=C1)[C@H](COC2=CC3=C(C=C2)NC(=O)N3)NC(=O)C4=CC=CN(C4=O)CC5=CC(=C(C=C5)F)F
Method in brief: (§1)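 K562 pellets were dounce-homogenised in PBS pH 7.4 with 1 mM MgCl2, and the crude extract at 1 mg/mL protein was treated with 10 μM compound for 30 min. Aliquots were heated for 3 min across 48°C-58°C, pooled, and brought to 0.5% NP-40 at 4°C; soluble protein was the supernatant after 21,000xg for 90 min. Soluble protein was quantified by TMTpro 16plex LC-MS/MS with channel sums equalised, and reported as log2 fold change in thermal stability against DMSO controls, with values from duplicates.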

[2] = compound: CC1=C(SC2=C1C(=N[C@H](C3=NN=C(N32)C)CC(=O)N)C4=CC=C(C=C4)Cl)C
Method in brief: as §1

[3] = compound: CC1=C2C(=CC=C1)N=C(N(C2=O)C3=CC=CC=C3C)CN4C=NC5=C(N=CN=C54)N
Method in brief: as §1

[4] = compound: Cc1sc2c(c1C)C(c1ccc(Cl)cc1)=N[C@@H](CC(=O)OC(C)(C)C)c1nnc(C)n1-2
Method in brief: as §1

[5] = compound: c1ccc([C@@H]2C[C@H]2NC2CCNCC2)cc1
Method in brief: as §1

Measured: log2 fold change

COG6 (UniProt Q9Y2V7)
Chain of UniProt Q9Y2V7 (Q9Y2V7 whole entry, looked up): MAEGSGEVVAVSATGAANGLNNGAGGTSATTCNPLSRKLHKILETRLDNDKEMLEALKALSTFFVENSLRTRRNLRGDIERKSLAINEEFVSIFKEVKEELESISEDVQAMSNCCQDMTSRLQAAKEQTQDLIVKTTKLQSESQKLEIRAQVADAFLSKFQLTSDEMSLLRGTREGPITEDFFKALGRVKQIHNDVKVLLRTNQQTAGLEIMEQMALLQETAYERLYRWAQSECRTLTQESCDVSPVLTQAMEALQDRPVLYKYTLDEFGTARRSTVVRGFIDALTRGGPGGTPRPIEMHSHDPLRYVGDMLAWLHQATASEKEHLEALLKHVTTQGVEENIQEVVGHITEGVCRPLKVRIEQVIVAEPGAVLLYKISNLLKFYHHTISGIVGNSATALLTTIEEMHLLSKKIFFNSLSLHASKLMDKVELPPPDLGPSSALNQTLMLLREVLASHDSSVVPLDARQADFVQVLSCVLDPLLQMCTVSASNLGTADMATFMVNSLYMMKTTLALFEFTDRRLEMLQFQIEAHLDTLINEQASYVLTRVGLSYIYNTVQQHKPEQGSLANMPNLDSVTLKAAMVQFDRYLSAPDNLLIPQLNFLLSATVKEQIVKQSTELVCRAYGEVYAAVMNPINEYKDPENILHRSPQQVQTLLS
inactive: [1] -0.023 | [2] 0.011 | [3] 0.029 | [4] -0.032 | [5] 0.069

DHRS3 (UniProt O75911)
inactive: [1] 0.073 | [2] 0.064 | [3] -0.091 | [4] 0.018 | [5] -0.004

CLASP2 isoform 3 (UniProt O75122)
inactive: [1] 0.002 | [2] -0.028 | [3] 0.079 | [4] -0.003 | [5] -0.061

COL6A5 (UniProt A8TX70)
inactive: [1] 0.025 | [2] 0.052 | [3] 0.089 | [4] -0.061 | [5] -0.545

DGCR8 (UniProt Q8WYQ5)
inactive: [1] -0.05 | [2] 0.063 | [3] 0.004 | [4] 0.029 | [5] 0.017

CSDE1 isoform 4 (UniProt O75534)
inactive: [1] -0.012 | [2] -0.009 | [3] -0.017 | [4] 0.046 | [5] 0.04

CPT1A (UniProt P50416)
inactive: [1] 0.042 | [2] 0.03 | [3] -0.004 | [4] 0.07 | [5] 0.011

CWC22 (UniProt Q9HCG8)
inactive: [1] -0.033 | [2] 0.028 | [3] 0.034 | [4] 0.079 | [5] 0.237

CSPP1 (UniProt Q1MSJ5)
inactive: [1] -0.082 | [2] 0.001 | [3] 0.051 | [4] -0.008 | [5] -0.028

DENND4A isoform 2 (UniProt Q7Z401)
Chain of UniProt Q7Z401 (Q7Z401 whole entry, looked up): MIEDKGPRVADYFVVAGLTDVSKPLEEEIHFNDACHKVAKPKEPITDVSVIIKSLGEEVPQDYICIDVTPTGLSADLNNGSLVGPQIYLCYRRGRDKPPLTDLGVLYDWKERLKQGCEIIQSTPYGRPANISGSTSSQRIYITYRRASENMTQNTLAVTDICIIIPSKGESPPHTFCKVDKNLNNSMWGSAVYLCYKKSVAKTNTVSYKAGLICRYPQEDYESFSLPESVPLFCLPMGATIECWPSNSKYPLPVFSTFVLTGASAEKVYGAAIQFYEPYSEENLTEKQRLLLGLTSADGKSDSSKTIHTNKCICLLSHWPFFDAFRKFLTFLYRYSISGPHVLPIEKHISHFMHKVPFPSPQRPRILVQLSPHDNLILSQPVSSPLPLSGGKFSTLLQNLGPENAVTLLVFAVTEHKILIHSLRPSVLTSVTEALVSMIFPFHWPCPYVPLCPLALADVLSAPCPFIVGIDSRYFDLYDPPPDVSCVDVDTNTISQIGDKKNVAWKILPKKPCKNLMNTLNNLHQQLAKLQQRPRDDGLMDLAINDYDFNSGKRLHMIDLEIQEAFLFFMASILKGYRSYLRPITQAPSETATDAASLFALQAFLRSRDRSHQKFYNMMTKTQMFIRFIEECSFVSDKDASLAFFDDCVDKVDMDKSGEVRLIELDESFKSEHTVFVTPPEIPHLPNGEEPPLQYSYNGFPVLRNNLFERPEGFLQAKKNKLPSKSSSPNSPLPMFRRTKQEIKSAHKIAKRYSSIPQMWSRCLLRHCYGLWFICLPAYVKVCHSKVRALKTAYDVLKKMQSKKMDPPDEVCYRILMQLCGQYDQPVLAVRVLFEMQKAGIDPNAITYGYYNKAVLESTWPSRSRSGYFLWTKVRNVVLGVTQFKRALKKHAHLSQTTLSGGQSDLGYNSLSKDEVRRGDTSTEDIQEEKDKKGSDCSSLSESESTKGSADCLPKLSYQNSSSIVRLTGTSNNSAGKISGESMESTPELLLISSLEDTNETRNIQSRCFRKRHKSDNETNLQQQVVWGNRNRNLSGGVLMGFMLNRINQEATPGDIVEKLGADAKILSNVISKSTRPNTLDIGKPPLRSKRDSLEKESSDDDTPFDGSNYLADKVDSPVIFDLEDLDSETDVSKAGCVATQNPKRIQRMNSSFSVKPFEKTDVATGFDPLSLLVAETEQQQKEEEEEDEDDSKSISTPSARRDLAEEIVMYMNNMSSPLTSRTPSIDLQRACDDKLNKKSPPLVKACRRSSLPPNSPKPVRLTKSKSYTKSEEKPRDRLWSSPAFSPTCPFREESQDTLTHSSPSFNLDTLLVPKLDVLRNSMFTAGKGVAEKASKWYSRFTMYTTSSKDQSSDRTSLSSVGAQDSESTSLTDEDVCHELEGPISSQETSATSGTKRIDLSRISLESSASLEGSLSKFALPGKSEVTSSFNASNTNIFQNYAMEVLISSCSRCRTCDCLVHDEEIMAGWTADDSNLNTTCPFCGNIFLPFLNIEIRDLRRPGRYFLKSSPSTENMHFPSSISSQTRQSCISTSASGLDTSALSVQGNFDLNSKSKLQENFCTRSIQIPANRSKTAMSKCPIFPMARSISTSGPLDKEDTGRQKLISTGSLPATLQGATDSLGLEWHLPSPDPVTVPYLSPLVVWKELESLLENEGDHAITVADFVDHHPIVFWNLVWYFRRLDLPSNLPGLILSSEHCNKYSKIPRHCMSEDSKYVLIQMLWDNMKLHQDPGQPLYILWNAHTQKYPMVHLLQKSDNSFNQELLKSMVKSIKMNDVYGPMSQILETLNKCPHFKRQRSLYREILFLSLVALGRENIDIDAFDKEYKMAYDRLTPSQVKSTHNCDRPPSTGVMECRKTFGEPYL
inactive: [1] -0.02 | [2] 0.028 | [3] -0.007 | [4] 0.039 | [5] -0.064

CMSS1 (UniProt Q9BQ75)
inactive: [1] 0.035 | [2] -0.069 | [3] -0.017 | [4] -0.023 | [5] 0.106

DNAAF5 (UniProt Q86Y56)
Chain of UniProt Q86Y56 (Q86Y56 whole entry, looked up): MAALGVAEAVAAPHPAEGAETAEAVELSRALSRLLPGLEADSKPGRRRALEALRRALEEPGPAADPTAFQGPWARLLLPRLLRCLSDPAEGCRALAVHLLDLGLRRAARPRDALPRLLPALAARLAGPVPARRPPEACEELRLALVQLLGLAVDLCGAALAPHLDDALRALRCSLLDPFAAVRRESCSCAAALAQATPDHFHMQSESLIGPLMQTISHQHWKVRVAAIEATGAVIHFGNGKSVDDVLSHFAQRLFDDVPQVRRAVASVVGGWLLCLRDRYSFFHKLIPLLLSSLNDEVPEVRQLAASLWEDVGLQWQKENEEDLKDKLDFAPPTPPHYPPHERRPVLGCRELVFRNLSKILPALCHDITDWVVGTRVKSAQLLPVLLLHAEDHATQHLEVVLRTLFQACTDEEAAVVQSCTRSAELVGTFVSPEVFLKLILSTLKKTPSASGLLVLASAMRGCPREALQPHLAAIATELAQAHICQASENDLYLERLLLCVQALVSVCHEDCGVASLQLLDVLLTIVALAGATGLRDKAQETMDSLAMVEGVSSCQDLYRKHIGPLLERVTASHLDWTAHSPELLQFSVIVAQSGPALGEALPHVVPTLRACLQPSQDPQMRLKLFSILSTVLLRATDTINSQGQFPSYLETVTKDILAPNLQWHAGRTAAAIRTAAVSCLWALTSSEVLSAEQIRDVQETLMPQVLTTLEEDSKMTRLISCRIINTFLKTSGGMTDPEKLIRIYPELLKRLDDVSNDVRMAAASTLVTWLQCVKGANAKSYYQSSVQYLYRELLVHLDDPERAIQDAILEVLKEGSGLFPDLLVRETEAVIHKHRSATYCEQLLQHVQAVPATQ
inactive: [1] -0.054 | [2] 0.038 | [3] -0.005 | [4] 0.016 | [5] 0.064

COG3 (UniProt Q96JB2)
inactive: [1] -0.03 | [2] -0.015 | [3] 0.016 | [4] 0.033 | [5] 0.019

CKM (UniProt P06732)
inactive: [1] 0.008 | [2] -0.027 | [3] -0.109 | [4] -0.169 | [5] 0

DEF6 (UniProt Q9H4E7)
inactive: [1] -0.061 | [2] -0.05 | [3] -0.027 | [4] 0.036 | [5] -0.037

CKS1B (UniProt P61024)
inactive: [1] 0.017 | [2] -0.074 | [3] -0.058 | [4] 0.108 | [5] 0.194

CNOT6L (UniProt Q96LI5)
inactive: [1] -0.014 | [2] 0.017 | [3] -0.013 | [4] -0.049 | [5] -0.164

CLPTM1L (UniProt Q96KA5)
Chain of UniProt Q96KA5 (Q96KA5 whole entry, looked up): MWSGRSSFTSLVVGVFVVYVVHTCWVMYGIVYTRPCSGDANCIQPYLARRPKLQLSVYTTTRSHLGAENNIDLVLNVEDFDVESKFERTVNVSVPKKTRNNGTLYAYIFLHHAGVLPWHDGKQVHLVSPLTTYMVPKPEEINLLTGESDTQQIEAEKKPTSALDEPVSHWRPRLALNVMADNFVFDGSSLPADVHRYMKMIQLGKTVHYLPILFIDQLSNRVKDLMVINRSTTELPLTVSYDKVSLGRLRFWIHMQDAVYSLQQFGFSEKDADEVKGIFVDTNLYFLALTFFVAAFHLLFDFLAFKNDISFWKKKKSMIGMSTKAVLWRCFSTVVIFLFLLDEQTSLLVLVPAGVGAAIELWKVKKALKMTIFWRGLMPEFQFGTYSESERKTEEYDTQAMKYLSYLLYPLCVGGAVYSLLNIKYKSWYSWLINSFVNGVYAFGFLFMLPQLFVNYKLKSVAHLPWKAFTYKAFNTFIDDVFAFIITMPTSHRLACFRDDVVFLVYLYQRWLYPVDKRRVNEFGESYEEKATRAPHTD
inactive: [1] -0.075 | [2] 0.039 | [3] 0.04 | [4] -0.02 | [5] 0.022

COQ9 (UniProt O75208)
inactive: [1] -0.102 | [2] -0.069 | [3] 0.026 | [4] 0.015 | [5] 0.08

CUEDC2 (UniProt Q9H467)
Chain of UniProt Q9H467 (Q9H467 whole entry, looked up): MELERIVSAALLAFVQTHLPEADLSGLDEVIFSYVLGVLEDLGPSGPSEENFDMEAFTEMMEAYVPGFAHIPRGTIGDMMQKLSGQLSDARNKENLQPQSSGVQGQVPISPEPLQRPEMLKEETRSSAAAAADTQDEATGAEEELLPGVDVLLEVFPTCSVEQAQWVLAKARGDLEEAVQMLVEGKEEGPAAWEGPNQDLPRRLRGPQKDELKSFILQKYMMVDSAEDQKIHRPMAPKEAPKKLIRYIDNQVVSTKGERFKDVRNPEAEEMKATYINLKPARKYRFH
inactive: [1] 0.074 | [2] 0.019 | [3] -0.017 | [4] 0.013 | [5] 0.11

DNM2 (UniProt P50570)
inactive: [1] -0.01 | [2] 0.038 | [3] 0.035 | [4] 0.05 | [5] 0.057

CTPS2 (UniProt Q9NRF8)
inactive: [1] -0.001 | [2] -0.009 | [3] -0.008 | [4] 0.004 | [5] 0

DFFB (UniProt O76075)
inactive: [1] 0.06 | [2] -0.057 | [3] 0.061 | [4] -0.032 | [5] 0.081

CLUH (UniProt O75153)
inactive: [1] 0.03 | [2] 0.008 | [3] 0.021 | [4] -0.02 | [5] -0.058

DENND1B (UniProt Q6P3S1)
inactive: [1] 0.154 | [2] -0.205 | [3] -0.062 | [4] -0.182 | [5] 0.014

DHCR7 (UniProt Q9UBM7)
Chain of UniProt Q9UBM7 (Q9UBM7 whole entry, looked up): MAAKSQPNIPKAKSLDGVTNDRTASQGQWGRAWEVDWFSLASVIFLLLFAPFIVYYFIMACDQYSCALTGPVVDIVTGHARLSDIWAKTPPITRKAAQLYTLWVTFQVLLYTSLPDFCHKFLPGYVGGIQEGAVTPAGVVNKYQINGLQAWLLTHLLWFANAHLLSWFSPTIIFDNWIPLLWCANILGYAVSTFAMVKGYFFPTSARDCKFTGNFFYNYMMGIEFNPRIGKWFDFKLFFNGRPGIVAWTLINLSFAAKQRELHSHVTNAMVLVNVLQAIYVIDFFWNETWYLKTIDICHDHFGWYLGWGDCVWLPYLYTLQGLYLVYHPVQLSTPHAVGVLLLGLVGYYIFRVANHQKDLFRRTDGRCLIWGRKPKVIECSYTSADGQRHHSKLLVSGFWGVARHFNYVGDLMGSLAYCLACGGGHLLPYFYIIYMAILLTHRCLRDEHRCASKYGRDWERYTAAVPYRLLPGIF
inactive: [1] -0.107 | [2] 0.028 | [3] -0.031 | [4] -0.045 | [5] 0.091

CLASP1 (UniProt Q7Z460)
inactive: [1] -0.019 | [2] 0.011 | [3] 0.022 | [4] -0.026 | [5] -0.007

CINP isoform 3 (UniProt Q9BW66)
Chain of UniProt Q9BW66 (Q9BW66 whole entry, looked up): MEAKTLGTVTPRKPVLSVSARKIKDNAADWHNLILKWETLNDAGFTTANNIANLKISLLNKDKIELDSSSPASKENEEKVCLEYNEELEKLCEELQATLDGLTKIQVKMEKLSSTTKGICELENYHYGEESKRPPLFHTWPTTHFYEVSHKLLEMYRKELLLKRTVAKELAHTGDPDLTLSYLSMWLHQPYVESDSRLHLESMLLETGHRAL
inactive: [1] -0.016 | [2] -0.042 | [3] 0.039 | [4] -0.157 | [5] -0.145

DPM1 (UniProt O60762)
inactive: [1] -0.01 | [2] 0.048 | [3] 0.022 | [4] 0.073 | [5] 0.093

CLIP1 isoform 1 (UniProt P30622)
inactive: [1] 0.04 | [2] -0.008 | [3] -0.002 | [4] -0.028 | [5] -0.019

DES (UniProt P17661)
inactive: [1] 0 | [2] 0.05 | [3] 0.062 | [4] -0.219 | [5] -0.131

CSNK2A1 (UniProt P68400)
inactive: [1] -0.004 | [2] 0.012 | [3] -0.119 | [4] 0.034 | [5] 0.005

DMXL1 (UniProt Q9Y485)
inactive: [1] 0.011 | [2] 0.01 | [3] 0 | [4] -0.005 | [5] 0.016

DOCK8 (UniProt Q8NF50)
inactive: [1] -0.011 | [2] -0.004 | [3] 0.013 | [4] 0.005 | [5] 0.05

DHRS1 (UniProt Q96LJ7)
inactive: [1] 0.15 | [2] -0.103 | [3] -0.015 | [4] 0.029 | [5] -0.107

COG5 isoform 2 (UniProt Q9UP83)
inactive: [1] 0.034 | [2] 0.045 | [3] -0.042 | [4] -0.003 | [5] 0.033

CYCS (UniProt P99999)
inactive: [1] -0.013 | [2] 0.016 | [3] 0.002 | [4] 0.002 | [5] -0.01

CNP (UniProt P09543)
inactive: [1] -0.022 | [2] 0.001 | [3] 0.036 | [4] 0.016 | [5] 0.021

CXorf38 (UniProt Q8TB03)
inactive: [1] 0.021 | [2] 0.007 | [3] -0.021 | [4] -0.004 | [5] 0.031

COMT (UniProt P21964)
inactive: [1] -0.007 | [2] -0.01 | [3] -0.016 | [4] 0.062 | [5] 0.054

CSNK1D (UniProt P48730)
inactive: [1] -0.027 | [2] 0.014 | [3] -0.127 | [4] -0.026 | [5] 0.025

CTNNBL1 (UniProt Q8WYA6)
inactive: [1] -0.003 | [2] 0 | [3] 0.004 | [4] -0.087 | [5] 0.073

CUX1 isoform 3 (UniProt P39880)
inactive: [1] -0.001 | [2] 0.024 | [3] 0.031 | [4] 0.025 | [5] 0.03

CLCN3 isoform 2 (UniProt P51790)
inactive: [1] 0.033 | [2] 0.017 | [3] 0.053 | [4] -0.015 | [5] 0.033

COTL1 (UniProt Q14019)
Chain of UniProt Q14019 (Q14019 whole entry, looked up): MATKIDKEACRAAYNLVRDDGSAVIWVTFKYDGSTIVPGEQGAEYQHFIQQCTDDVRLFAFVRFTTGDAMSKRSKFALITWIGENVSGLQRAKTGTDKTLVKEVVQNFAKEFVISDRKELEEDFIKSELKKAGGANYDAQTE
inactive: [1] -0.018 | [2] -0.019 | [3] 0.01 | [4] 0.031 | [5] 0.064

DICER1 (UniProt Q9UPY3)
inactive: [1] 0.028 | [2] 0.006 | [3] 0.045 | [4] 0.029 | [5] -0.038

CORO1A (UniProt P31146)
inactive: [1] -0.024 | [2] 0.021 | [3] 0.004 | [4] 0.078 | [5] -0.019

CHFR (UniProt Q96EP1)
inactive: [3] 0.027 | [4] -0.056

CLIP1, A0A3B3ITA2
inactive: [3] 0.035 | [5] -0.123

CNNM2 (UniProt Q9H8M5)
inactive: [3] 0.041 | [4] 0.034 | [5] 0.014

DALRD3 (UniProt Q5D0E6)
inactive: [3] 0.193 | [5] 0.137

CSDE1 isoform 3 (UniProt O75534)
inactive: [1] -0.18 | [2] -0.098 | [5] 0.043

CORO7 (UniProt P57737)
inactive: [3] 0.18 | [4] 0.165 | [5] 0.164

DIAPH1 (UniProt H9KV28)
inactive: [1] 0.009 | [2] 0.023 | [3] 0.007 | [5] -0.117

CHMP4A (UniProt H0YIN6)
inactive: [1] 0.032 | [2] 0.166 | [4] -0.222 | [5] -0.12

CRLS1 (UniProt Q9UJA2)
inactive: [1] -0.349 | [2] 0.044 | [5] 0.065
